Data published in PubChem BioAssay AID372 (MTDP, 2006).
Out of some 100,000 compounds screened, about 770 (0.77%) were called active. The full list was thinned out, with actives kept by preference. Unmarked numbers belong to inactive results. No stated cut-off is given here; in the data, active means inhibition above about 50%; inactive means the rest.

The compounds below were run against Gag-Pol polyprotein (Human immunodeficiency virus type 1 group M subtype B (isolate HXB2)) (UniProt P04585) (assay: RNase H inhibition, HIV 1 Gag Pol polyprotein, FRET biochemical assay, screening (AID 372)). Conditions: HIV-1 RT RNase H, FRET RNA/DNA substrate fluorescence; at 10 µM; hits give high values.

Compound	inhibition
O=C(/C=C/c1ccco1)Nc1ccc2nn(-c3ccccc3)nc2c1	24%
C=CCc1ccc(OCCCOc2c(Cl)cccc2Cl)c(OC)c1	42%
COC(=O)C(=C/C(C)=C/c1ccco1)C(=O)OC	1%
Cc1ccc(NC(=O)/C=C/c2cccc(C(F)(F)F)c2)cc1	12%
CCOc1cc(/C=C2\C(=O)NC(=O)N(c3ccc(Br)cc3)C2=O)ccc1OCC(=O)O	8%
Cc1ccc(N2NC(=O)/C(=C/c3ccc(O)c([N+](=O)[O-])c3)C2=O)cc1	8%
COC(=O)c1ccccc1NC(=O)c1cc(=O)[nH]c2ccccc12	1%
O=C(N/N=C/c1ccc(O)c(O)c1O)c1ccc(Cl)cc1Cl	61% (active)
COc1cc(/C=N/N2C(=O)C3C4C=CC(C4)C3C2=O)cc(I)c1O (configuration not stated)	56% (active)
CC1=NN(c2nc(-c3ccc(F)cc3)cs2)C(=O)/C1=C\c1ccc2c(c1)OCO2	58% (active)
CCc1ccc(C(=O)CSC2=C(C#N)C(c3ccc(Br)cc3)C(C(C)=O)=C(C)N2)cc1 (configuration not stated)	26%
CCCOc1ccccc1/C=N/NC(N)=O	0%
CCOC(=O)C(N)CSC1CC(=O)N(c2ccc(Cl)c(Cl)c2)C1=O (configuration not stated)	7%
N#C/C(=C\c1cn(CC(=O)Nc2ccccc2)c2ccccc12)C(=O)Nc1ccccc1	0%
CC(C)c1ccc(/C=C/C(=O)NC(=S)Nc2ccc(S(=O)(=O)N=C(N)N)cc2)cc1	41%
CC(=O)c1cccc(NC(=O)/C(=C\c2ccc(Br)cc2)NC(=O)c2ccc(C)cc2)c1	42%
CCCCc1ccc(/C(C)=N/Nc2cc(-n3cc(C)cn3)ncn2)cc1	0%
O=C(Oc1ccc([N+](=O)[O-])cc1)c1ccc(Cl)c(S(=O)(=O)N2CCOCC2)c1	0%
O=C(NC(=S)Nc1cccc(-c2nc3cc(Cl)cc(Cl)c3o2)c1)c1ccccc1Cl	19%
CCOc1ccc(/C=N/n2c(-c3ccc(OC)cc3)n[nH]c2=S)cc1OC	12%
CC(C)(C)c1ccc(C(=O)NC2CCCC2)cc1	2%
CCCCSc1nc(C)c(C(C)=O)cc1C#N	8%
Cc1cc(C)c2oc(-c3ccc(NC(=O)c4cccnc4)cc3O)nc2c1	52% (active)

Compound	inhibition
COc1ccc(OC)c(CN2CCN(Cc3cccc(Br)c3)CC2)c1	5%
O=C1c2ccc3c4c(ccc(c24)C(=O)N1/N=C/c1ccco1)CC3	3%
CCN1CCN(CC(=O)N/N=C/c2ccccc2)CC1	8%
CC/C(=C1\C(=O)N(c2nc3ccccc3s2)N=C1C(F)(F)F)N1CCCCC1	5%
O=C(Nc1ccc(Cl)c(Cl)c1)OCCOc1cccc(Br)c1	44%
O=C1/C(=C\c2ccc(O)c(O)c2)SC(=S)N1Cc1ccccc1	73% (active)
O=C1NC(=O)N(c2ccccc2F)C(=O)/C1=C/c1ccc(OCc2cccc(C(=O)O)c2)cc1	4%
c1ccc(-c2ccc(Oc3cc(-n4cccn4)ncn3)cc2)cc1	11%
Cc1ccc2nc(-c3ccc(NC(=S)NC(=O)c4ccccc4Cl)cc3)sc2c1	8%
Cc1ccc(-c2cc(=O)c3cc(C)ccc3o2)cc1	11%
COc1ccc(NCC(O)Cn2c3ccc(Cl)cc3c3cc(Cl)ccc32)c(OC)c1 (configuration not stated)	27%
Cc1cccnc1NS(=O)(=O)c1cc(Cl)ccc1Cl	10%
c1ccc(-c2onc3ccc(Oc4ccc5noc(-c6ccccc6)c5c4)cc23)cc1	19%
COc1ccc(-c2ccccc2)cc1NCc1ccc(C)s1	17%
Cc1ccc(-c2n[nH]c(=S)n2/N=C/c2ccc(O)cc2O)cc1	8%
CSc1ccc(S(=O)(=O)N(CC(=O)NC2CCCCC2)c2ccc(C)cc2)cc1	13%
Cc1ccnc(NS(=O)(=O)Cc2ccccc2)c1	3%
COc1ccc(CCC(=O)Nc2sc3c(c2C(N)=O)CCCCCC3)cc1	12%
CCc1ccc(C=Nn2c(-c3ccc(Cl)cc3)n[nH]c2=S)cc1	3%
Cc1nnc(C)n1/N=C/c1ccc(O)c(O)c1	44%
Cc1ccc(-c2nc3cc(Cl)ccc3o2)cc1NC(=O)c1cccc(Cl)c1	15%
CC(C)(C)NCCOc1ccc(Cl)cc1Cl	0%
Cc1cccc(CSCc2nnc(NC(=O)Nc3ccc(Cl)cc3)s2)c1	31%

Compound	inhibition
O=C(Cc1ccccc1)Nc1ccncc1	11%
CN1c2ccccc2-c2ccccc2C12C=Cc1cc(Br)cc(Br)c1O2 (configuration not stated)	17%
COc1ccccc1/C=C1/SC(=NCc2ccccc2)N(Cc2ccccc2)C1=O	28%
Cc1ccc(N2C(=O)NC(=O)/C(=C\c3ccc(OCC(=O)O)c(Br)c3)C2=O)cc1	3%
CCc1ccc2oc(-c3ccc(C)c(NC(=O)COc4ccccc4)c3)nc2c1	44%
COC(=O)C1=C(C(=O)OC)SC(=C2C(=S)C(C)(C)N(C(=O)/C=C/c3ccc(OC)cc3)c3ccc(C)cc32)S1	22%
O=[N+]([O-])c1ccc(OCCCCN2CCOCC2)cc1	9%
O=c1[nH]c(-c2ccncc2)nc2ccccc12	68% (active)
O=S1(=O)CCC(NC(=S)N/N=C/c2ccc(Cl)c(Cl)c2)C1 (configuration not stated)	13%
O=S(=O)(Nc1nc2ccccc2s1)c1cccc2cccnc12	8%
COc1cc(NC(=O)C(F)(F)F)c(Cl)cc1NC(=O)c1ccccc1	0%
CCN(CC)CCN1C(=O)C(=O)/C(=C(\O)c2ccc([N+](=O)[O-])cc2)C1c1ccc(OC)cc1 (configuration not stated)	2%
O=c1c(O)c(-c2ccc(O)c(O)c2)oc2cc(O)cc(O)c12	73% (active)
N#CC1=C(N)Oc2cc(N)ccc2C1c1cccc(Oc2ccccc2)c1 (configuration not stated)	5%
CCOc1cc(/C=C2\SC(=S)N(/N=C/c3ccc(O)c(OCC)c3)C2=O)ccc1O	20%
O=C(Nc1cnc2ccccc2c1)C1COc2ccccc2O1 (configuration not stated)	3%
COc1ccc(OC)c(/C=C2/SC(=O)N(CNc3ccc(Br)cc3C)C2=O)c1	5%
Cc1ccc2nc(-c3ccc(NC(=O)c4ccc5ccccc5c4)cc3)oc2c1	59% (active)
Cc1ccc(C)c(N(CC(=O)Nc2c(C)n(C)n(-c3ccccc3)c2=O)S(=O)(=O)c2ccccc2)c1	3%
CCOC(=O)/C(=N/Nc1cccc(C)c1)c1csc(N)n1	10%
O=C(Nc1ccc(NC(=O)c2cc([N+](=O)[O-])cc([N+](=O)[O-])c2)cc1)c1cccc(Br)c1	12%
CCc1ccc(N2C(=O)/C(=C/c3ccc(I)o3)C(=O)NC2=S)cc1	97% (active)
COc1ccc(C(=O)NC(=S)Nc2ccc(Br)cn2)cc1OC	21%

Compound	inhibition
CCN(CC)c1ccc(NS(=O)(=O)c2ccc(Cl)cc2)cc1	28%
COc1ccc(N2C(=O)/C(=C\c3ccc(OC)c(O)c3)SC2=S)cc1	4%
CN(C)c1ccc(C(=O)N2CCN(c3ccc(F)cc3)CC2)cc1	13%
CCOC(=O)c1ccc(NC(=O)c2ccc([N+](=O)[O-])o2)cc1	50% (active)
CC1=NN(c2ccc(S(N)(=O)=O)cc2)C(=O)/C1=C\c1ccc(-c2ccc(Cl)c(C(=O)OC(C)C)c2)o1	59% (active)
COc1ccccc1NC(=O)C(=O)NCc1ccccc1	27%
CC(Oc1ccc(/C=C2/SC(=O)NC2=O)cc1)C(=O)O (configuration not stated)	10%
O=C(N/N=C/c1ccc(Cl)cc1Cl)c1cc(O)cc(O)c1	6%
Cc1ccc(/C=C2/SC(=S)NC2=O)cc1[N+](=O)[O-]	8%
Cc1ccc(-n2nc3ccc(NC(=O)c4ccc([N+](=O)[O-])cc4)cc3n2)cc1Cl	53% (active)
O=C1NC(=O)N(c2ccc3c(c2)OCO3)C(=O)/C1=C/c1ccc(-c2cccc([N+](=O)[O-])c2)o1	0%
O=C(COc1ccc(Br)cc1Cl)Nc1cc(Cl)ccc1Cl	8%
Cc1cc(C)cc(OCCOc2ccc([N+](=O)[O-])cc2/C=C2\SC(=S)NC2=O)c1	38%
Cc1ccc(/C=C2\SC(=S)N(CCC(=O)Nc3ccc([N+](=O)[O-])cc3O)C2=O)cc1	52% (active)
Nc1cccc(-c2nc3cc(Cl)cc(Cl)c3o2)c1	55% (active)
COc1ccc(Br)c(C=Nc2cccc3nsnc23)c1O	64% (active)
O=C(Cc1ccc(Cl)cc1)Nc1ccc2oc(-c3ccccc3Br)nc2c1	24%
CCNC(=O)C(=O)Nc1ccccc1C	5%
CC1=CC(C)(C)N(C(=O)CSc2nc3ccccc3s2)c2cc(C)ccc21	20%
O=C1c2ccccc2NC(c2ccccc2F)N1c1ccc(Cl)cc1 (configuration not stated)	5%
Cc1cc(=O)oc2c(C)c3occ(-c4ccccc4)c3cc12	31%
O=C1NC(=O)N(c2ccc3c(c2)OCO3)C(=O)/C1=C/c1ccc(-c2cccc(Cl)c2)o1	53% (active)
COC(=O)c1ccccc1NC(=O)COc1ccc2ccccc2c1	38%
